Six sequences from publication PMC11006913 can be followed below.

What all share (test): PBM; 200 nM protein, PBS
Conditions in all cases: dsDNA, one strand shown

The target in experiment [1] is HOXB4 (Homo sapiens, UniProt P17483 148-234).
Experiment [2] addresses T1, VENTX (Homo sapiens, UniProt O95231 78-163, R121Q).
T1 sequence: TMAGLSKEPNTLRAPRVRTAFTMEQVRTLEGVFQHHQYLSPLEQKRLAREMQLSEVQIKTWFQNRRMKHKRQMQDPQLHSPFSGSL

Experiment [3] deals with HOXA4 (Homo sapiens, UniProt Q00056 201-287, W262R).
A further experiment has as its target ALX4 (Homo sapiens, UniProt Q9H161 200-286).
Experiment [4] addresses PRRX1 (Homo sapiens, UniProt P54821 80-166, F113S).
The target in experiment [5] is T2, VENTX (Homo sapiens, UniProt O95231 78-163, Y115F).
T2 sequence: T1 sequence with Y38F, Q44R

The target of a further experiment is HOXA2 (Homo sapiens, UniProt O43364 129-215, R185T).
For experiment [6], the target named is HOXA4 (Homo sapiens, UniProt Q00056 201-287, R217L).
Experiment [7] deals with HOXB4 (Homo sapiens, UniProt P17483 148-234, V174I).
Experiment [8] addresses HOXA4 (Homo sapiens, UniProt Q00056 201-287).
The target in experiment [9] is MSX2 (Homo sapiens, UniProt P35548 130-214).
In experiment [10] the target is MSX2 (Homo sapiens, UniProt P35548 130-214, F161Y).
For experiment [11], the target named is VAX1 (Homo sapiens, UniProt Q5SQQ9 86-172, T142I).
Experiment [12] concerns the target HOXA4 (Homo sapiens, UniProt Q00056 201-287, W262F).
For experiment [13], the target named is PRRX1 (Homo sapiens, UniProt P54821 80-166).
The target in experiment [14] is VAX1 (Homo sapiens, UniProt Q5SQQ9 86-172, K157R).
The target of experiment [15] is T3, PAX4 (Homo sapiens, UniProt O43316 9-242, R200K).
T3 sequence: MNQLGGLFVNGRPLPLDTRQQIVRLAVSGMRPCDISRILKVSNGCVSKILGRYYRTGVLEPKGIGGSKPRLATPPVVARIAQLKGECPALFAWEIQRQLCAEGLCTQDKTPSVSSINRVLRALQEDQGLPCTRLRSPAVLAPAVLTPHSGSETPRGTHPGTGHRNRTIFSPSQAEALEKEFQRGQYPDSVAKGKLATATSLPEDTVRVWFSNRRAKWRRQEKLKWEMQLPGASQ

In experiment [16] the target is T4, PAX4 (Homo sapiens, UniProt O43316 9-242, R200Q).
T4 sequence: T3 sequence with K192Q

For experiment [17], the target named is T5, PAX4 (Homo sapiens, UniProt O43316 9-242, F177V).
T5 sequence: T3 sequence with F169V, K192R

The target of experiment [18] is T6, PAX4 (Homo sapiens, UniProt O43316 9-242, F177Y).
T6 sequence: T3 sequence with F169Y, K192R

Numbering of substitutions follows the chain as printed.

HOXA2, sequence (O43364 129-215 R185T): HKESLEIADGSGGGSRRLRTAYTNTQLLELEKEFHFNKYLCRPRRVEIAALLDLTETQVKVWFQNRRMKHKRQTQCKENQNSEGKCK
HOXB4 (Homo sapiens, UniProt P17483 148-234, V174I), sequence (P17483 148-234 V174I): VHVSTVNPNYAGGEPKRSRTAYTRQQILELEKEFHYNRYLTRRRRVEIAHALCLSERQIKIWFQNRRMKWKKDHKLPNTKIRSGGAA
HOXA4 (Homo sapiens, UniProt Q00056 201-287, W262R), sequence (Q00056 201-287 W262R): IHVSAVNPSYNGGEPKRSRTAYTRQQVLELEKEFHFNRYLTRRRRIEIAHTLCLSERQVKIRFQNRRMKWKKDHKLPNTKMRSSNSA
HOXA4 (Homo sapiens, UniProt Q00056 201-287), sequence (Q00056 201-287): as the sequence (Q00056 201-287 W262R) above, with R62W counted along it
MSX2 (Homo sapiens, UniProt P35548 130-214), sequence (P35548 130-214): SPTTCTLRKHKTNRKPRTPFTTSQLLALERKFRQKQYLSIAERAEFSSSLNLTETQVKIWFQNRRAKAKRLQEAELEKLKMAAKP
HOXA4 (Homo sapiens, UniProt Q00056 201-287, R217L), sequence (Q00056 201-287 R217L): as the sequence (Q00056 201-287 W262R) above, with R17L, R62W counted along it
VAX1 (Homo sapiens, UniProt Q5SQQ9 86-172, K157R), sequence (Q5SQQ9 86-172 K157R): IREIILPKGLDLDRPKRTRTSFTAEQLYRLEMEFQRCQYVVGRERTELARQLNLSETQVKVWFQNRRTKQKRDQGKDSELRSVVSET
PRRX1 (Homo sapiens, UniProt P54821 80-166), sequence (P54821 80-166): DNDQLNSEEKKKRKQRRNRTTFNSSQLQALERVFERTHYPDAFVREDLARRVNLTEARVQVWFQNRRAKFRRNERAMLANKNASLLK
MSX2 (Homo sapiens, UniProt P35548 130-214, F161Y), sequence (P35548 130-214 F161Y): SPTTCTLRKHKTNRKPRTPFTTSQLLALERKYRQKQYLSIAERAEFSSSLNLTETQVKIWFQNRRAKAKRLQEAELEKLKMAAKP
VAX1 (Homo sapiens, UniProt Q5SQQ9 86-172, T142I), sequence (Q5SQQ9 86-172 T142I): as the sequence (Q5SQQ9 86-172 K157R) above, with T57I, R72K counted along it
HOXA4 (Homo sapiens, UniProt Q00056 201-287, W262F), sequence (Q00056 201-287 W262F): as the sequence (Q00056 201-287 W262R) above, with R62F counted along it
HOXB4 (Homo sapiens, UniProt P17483 148-234), sequence (P17483 148-234): as the sequence (P17483 148-234 V174I) above, with I27V counted along it
ALX4, sequence (Q9H161 200-286): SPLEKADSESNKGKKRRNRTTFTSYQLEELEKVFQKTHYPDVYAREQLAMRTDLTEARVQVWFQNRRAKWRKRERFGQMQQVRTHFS
PRRX1 (Homo sapiens, UniProt P54821 80-166, F113S), sequence (P54821 80-166 F113S): as the sequence (P54821 80-166) above, with F34S counted along it

AGCAATTA: the binding signal in the experiment with HOXB4 [1] was 13 upbm affinity estimate (log intensity, higher = more binding, comparable within an allelic series); in the experiment with VENTX [2] it was 12 upbm affinity estimate (log intensity, higher = more binding, comparable within an allelic series); with HOXA4 [3], 10.5 upbm affinity estimate (log intensity, higher = more binding, comparable within an allelic series); with ALX4, 13.8 upbm affinity estimate (log intensity, higher = more binding, comparable within an allelic series); in the experiment with PRRX1 [4], 11.1 upbm affinity estimate (log intensity, higher = more binding, comparable within an allelic series); with VENTX [5] it was 11.8 upbm affinity estimate (log intensity, higher = more binding, comparable within an allelic series). In addition, the binding signal with HOXA2 is 12.8 upbm affinity estimate (log intensity, higher = more binding, comparable within an allelic series); with HOXA4 [6] it was 12 upbm affinity estimate (log intensity, higher = more binding, comparable within an allelic series); with HOXB4 [7], 13.7 upbm affinity estimate (log intensity, higher = more binding, comparable within an allelic series); with HOXA4 [8] it was 13.7 upbm affinity estimate (log intensity, higher = more binding, comparable within an allelic series); with MSX2 [9], 14.1 upbm affinity estimate (log intensity, higher = more binding, comparable within an allelic series); in the experiment with MSX2 [10] it was 13.8 upbm affinity estimate (log intensity, higher = more binding, comparable within an allelic series). In addition, the binding signal was 12.8 upbm affinity estimate (log intensity, higher = more binding, comparable within an allelic series) in the experiment with VAX1 [11]; 11.5 upbm affinity estimate (log intensity, higher = more binding, comparable within an allelic series) with HOXA4 [12]; 13.3 upbm affinity estimate (log intensity, higher = more binding, comparable within an allelic series) in the experiment with PRRX1 [13]; 12.7 upbm affinity estimate (log intensity, higher = more binding, comparable within an allelic series) in the experiment with VAX1 [14].
Consider ATCAATTA, for which the binding signal with HOXB4 [1] was 13.4 upbm affinity estimate (log intensity, higher = more binding, comparable within an allelic series); with VENTX [2] it was 12.3 upbm affinity estimate (log intensity, higher = more binding, comparable within an allelic series); in the experiment with HOXA4 [3], 10.7 upbm affinity estimate (log intensity, higher = more binding, comparable within an allelic series); in the experiment with ALX4 it was 14.2 upbm affinity estimate (log intensity, higher = more binding, comparable within an allelic series); with PAX4 [15], 11.8 upbm affinity estimate (log intensity, higher = more binding, comparable within an allelic series); with PRRX1 [4] it was 11.4 upbm affinity estimate (log intensity, higher = more binding, comparable within an allelic series). The binding signal was 11.8 upbm affinity estimate (log intensity, higher = more binding, comparable within an allelic series) in the experiment with VENTX [5]; 13.3 upbm affinity estimate (log intensity, higher = more binding, comparable within an allelic series) with HOXA2; 12.6 upbm affinity estimate (log intensity, higher = more binding, comparable within an allelic series) in the experiment with HOXA4 [6]; 14.1 upbm affinity estimate (log intensity, higher = more binding, comparable within an allelic series) in the experiment with HOXB4 [7]; 12.2 upbm affinity estimate (log intensity, higher = more binding, comparable within an allelic series) in the experiment with PAX4 [16]; 10.7 upbm affinity estimate (log intensity, higher = more binding, comparable within an allelic series) in the experiment with PAX4 [17]. Moreover, the binding signal with HOXA4 [8] is 14.1 upbm affinity estimate (log intensity, higher = more binding, comparable within an allelic series); with MSX2 [9] it was 14 upbm affinity estimate (log intensity, higher = more binding, comparable within an allelic series); with PAX4 [18], 11.2 upbm affinity estimate (log intensity, higher = more binding, comparable within an allelic series); with MSX2 [10], 13.7 upbm affinity estimate (log intensity, higher = more binding, comparable within an allelic series); with VAX1 [11], 12.9 upbm affinity estimate (log intensity, higher = more binding, comparable within an allelic series); with HOXA4 [12], 11.9 upbm affinity estimate (log intensity, higher = more binding, comparable within an allelic series). The binding signal with PRRX1 [13] was 13.6 upbm affinity estimate (log intensity, higher = more binding, comparable within an allelic series); in the experiment with VAX1 [14], 13.1 upbm affinity estimate (log intensity, higher = more binding, comparable within an allelic series).
On to CCTAATTA, for which the binding signal with HOXB4 [1] is 13.5 upbm affinity estimate (log intensity, higher = more binding, comparable within an allelic series); with VENTX [2], 12.6 upbm affinity estimate (log intensity, higher = more binding, comparable within an allelic series); in the experiment with HOXA4 [3], 10.7 upbm affinity estimate (log intensity, higher = more binding, comparable within an allelic series); with ALX4, 14.5 upbm affinity estimate (log intensity, higher = more binding, comparable within an allelic series); with PAX4 [15], 12.1 upbm affinity estimate (log intensity, higher = more binding, comparable within an allelic series); in the experiment with PRRX1 [4], 11.6 upbm affinity estimate (log intensity, higher = more binding, comparable within an allelic series). Further, the binding signal is 12.4 upbm affinity estimate (log intensity, higher = more binding, comparable within an allelic series) with VENTX [5]; 14 upbm affinity estimate (log intensity, higher = more binding, comparable within an allelic series) with HOXA2; 12.6 upbm affinity estimate (log intensity, higher = more binding, comparable within an allelic series) in the experiment with HOXA4 [6]; 14.2 upbm affinity estimate (log intensity, higher = more binding, comparable within an allelic series) with HOXB4 [7]; 12.5 upbm affinity estimate (log intensity, higher = more binding, comparable within an allelic series) with PAX4 [16]; 10.8 upbm affinity estimate (log intensity, higher = more binding, comparable within an allelic series) in the experiment with PAX4 [17]. The binding signal is 14.2 upbm affinity estimate (log intensity, higher = more binding, comparable within an allelic series) with HOXA4 [8]; 14.1 upbm affinity estimate (log intensity, higher = more binding, comparable within an allelic series) in the experiment with MSX2 [9]; 11.3 upbm affinity estimate (log intensity, higher = more binding, comparable within an allelic series) in the experiment with PAX4 [18]; 13.7 upbm affinity estimate (log intensity, higher = more binding, comparable within an allelic series) in the experiment with MSX2 [10]; 13.9 upbm affinity estimate (log intensity, higher = more binding, comparable within an allelic series) with VAX1 [11]; 12.3 upbm affinity estimate (log intensity, higher = more binding, comparable within an allelic series) in the experiment with HOXA4 [12]. The binding signal was 13.6 upbm affinity estimate (log intensity, higher = more binding, comparable within an allelic series) in the experiment with PRRX1 [13] and 14.1 upbm affinity estimate (log intensity, higher = more binding, comparable within an allelic series) with VAX1 [14].
Regarding TATTAGAA, the binding signal with HOXB4 [1] was 10.9 upbm affinity estimate (log intensity, higher = more binding, comparable within an allelic series); with PAX4 [15] it was 11 upbm affinity estimate (log intensity, higher = more binding, comparable within an allelic series); with HOXB4 [7], 11 upbm affinity estimate (log intensity, higher = more binding, comparable within an allelic series); with PAX4 [16], 11 upbm affinity estimate (log intensity, higher = more binding, comparable within an allelic series); with PAX4 [17] it was 10.3 upbm affinity estimate (log intensity, higher = more binding, comparable within an allelic series).
As to TCAATTAA, the binding signal was 13.3 upbm affinity estimate (log intensity, higher = more binding, comparable within an allelic series) with HOXB4 [1]; 12 upbm affinity estimate (log intensity, higher = more binding, comparable within an allelic series) with VENTX [2]; 10.7 upbm affinity estimate (log intensity, higher = more binding, comparable within an allelic series) with HOXA4 [3]; 14.1 upbm affinity estimate (log intensity, higher = more binding, comparable within an allelic series) in the experiment with ALX4; 11.3 upbm affinity estimate (log intensity, higher = more binding, comparable within an allelic series) with PRRX1 [4]; 11.6 upbm affinity estimate (log intensity, higher = more binding, comparable within an allelic series) with VENTX [5]. For the same sequence, the binding signal with HOXA2 was 13.1 upbm affinity estimate (log intensity, higher = more binding, comparable within an allelic series); with HOXA4 [6], 12.4 upbm affinity estimate (log intensity, higher = more binding, comparable within an allelic series); with HOXB4 [7], 14 upbm affinity estimate (log intensity, higher = more binding, comparable within an allelic series); in the experiment with PAX4 [16] it was 11.8 upbm affinity estimate (log intensity, higher = more binding, comparable within an allelic series); with HOXA4 [8], 13.9 upbm affinity estimate (log intensity, higher = more binding, comparable within an allelic series); with MSX2 [9], 13.9 upbm affinity estimate (log intensity, higher = more binding, comparable within an allelic series). The binding signal in the experiment with MSX2 [10] was 13.5 upbm affinity estimate (log intensity, higher = more binding, comparable within an allelic series); with VAX1 [11] it was 13.1 upbm affinity estimate (log intensity, higher = more binding, comparable within an allelic series); with HOXA4 [12] it was 11.8 upbm affinity estimate (log intensity, higher = more binding, comparable within an allelic series); in the experiment with PRRX1 [13] it was 13.5 upbm affinity estimate (log intensity, higher = more binding, comparable within an allelic series); with VAX1 [14] it was 13 upbm affinity estimate (log intensity, higher = more binding, comparable within an allelic series).
With AATTAAGA, the binding signal with ALX4 is 13.6 upbm affinity estimate (log intensity, higher = more binding, comparable within an allelic series); with PAX4 [15] it was 11.6 upbm affinity estimate (log intensity, higher = more binding, comparable within an allelic series); with PRRX1 [4], 11.2 upbm affinity estimate (log intensity, higher = more binding, comparable within an allelic series); with PAX4 [16] it was 11.9 upbm affinity estimate (log intensity, higher = more binding, comparable within an allelic series); with PAX4 [17], 10.5 upbm affinity estimate (log intensity, higher = more binding, comparable within an allelic series); with PAX4 [18] it was 10.9 upbm affinity estimate (log intensity, higher = more binding, comparable within an allelic series). In addition, the binding signal in the experiment with HOXA4 [12] was 11.6 upbm affinity estimate (log intensity, higher = more binding, comparable within an allelic series).
